From PubChem BioAssay (NCI)
The panel holds about 79,000 compounds, 15% with a hit somewhere; the sample as a whole holds those more often. The source made the active and inactive calls. Rule as the data show it: active = growth inhibition above about 70%; inactive = the rest.

What was measured:
[1] = NCI Yeast Anticancer Drug Screen. Data for the rad52 strain (AID 147);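 also: 0% = growth of vehicle-treated control cultures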; details: S. cerevisiae rad52 mutant growth inhibition, stronger effect = higher value
Summary of the method: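 Screen used a yeast mutant impaired in DNA repair. After compound exposure, growth was measured. Values reflect inhibition compared with vehicle-treated cells.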

[2] = NCI Yeast Anticancer Drug Screen. Data for the wt1 strain (AID 149);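 also: 0% = growth of vehicle-treated wt1 cultures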; details: S. cerevisiae wt1 strain (SPY 50644) growth inhibition, stronger effect = higher value
Summary of the method: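 wt1 strain grown with compound or vehicle; inhibition taken from the growth difference.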

[3] = NCI Yeast Anticancer Drug Screen. Data for the rad50EPP+ strain (AID 151);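 also: 0% = growth of vehicle-treated control cultures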; details: S. cerevisiae rad50 mutant strain, stronger effect = higher value
Summary of the method: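 Exposing the rad50EPP+ strain to each compound, growth was compared with vehicle-only cultures to give inhibition.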

[4] = NCI Yeast Anticancer Drug Screen. Data for the mgt1 strain (AID 153); details: S. cerevisiae mgt1 mutant growth inhibition, stronger effect = higher value
Summary of the method: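 Genetically defined yeast (mgt1) treated with compound; inhibition of growth expressed against vehicle-treated controls.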

[5] = NCI Yeast Anticancer Drug Screen. Data for the rad50 strain (AID 155);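 also: 0% = growth of vehicle-only cultures of the same strain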; details: S. cerevisiae rad50 strain growth inhibition, stronger effect = higher value
Summary of the method: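 DNA repair mutant yeast, compound exposure, growth read-out; inhibition is taken relative to vehicle.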

[6] = NCI Yeast Anticancer Drug Screen. Data for the mec2-1 strain (AID 157); details: S. cerevisiae mec2-1 strain, stronger effect = higher value
Summary of the method: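 Readout is yeast growth inhibition, normalised to vehicle-treated controls, in the mec2-1 strain exposed to compound.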

[7] = NCI Yeast Anticancer Drug Screen. Data for the rad14 strain (AID 159);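 also: 0% = growth of vehicle-treated control cultures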; details: S. cerevisiae rad14 strain growth inhibition, stronger effect = higher value
Summary of the method: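 DNA repair-defective yeast, compound-exposed; % growth inhibition derived by comparison with vehicle-treated controls.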

[8] = NCI Yeast Anticancer Drug Screen. Data for the sgs1 mgt1 strain (AID 161);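 also: 0% = growth of cultures given vehicle only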; details: S. cerevisiae sgs1 mgt1 strain, stronger effect = higher value
Summary of the method: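 Compounds are added to genetically altered yeast, and growth is compared with cultures given vehicle alone to give percent inhibition.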

[9] = NCI Yeast Anticancer Drug Screen. Data for the CLN2oe strain (AID 163);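 also: 0% = growth of vehicle-only control cultures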; details: S. cerevisiae CLN2oe strain, stronger effect = higher value
Summary of the method: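 Values reflect how much compound exposure reduced yeast growth, referenced to vehicle-exposed cells. Assay organism is a strain with a defined genetic change affecting cell-cycle control.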

[10] = NCI Yeast Anticancer Drug Screen. Data for the cln2 rad14 strain (AID 165);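 also: 0% = growth equal to vehicle treated cultures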; details: S. cerevisiae cln2 rad14 strain, stronger effect = higher value
Summary of the method: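 Relative to vehicle controls, growth inhibition of compound-treated cln2 rad14 yeast was recorded.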

[11] = NCI Yeast Anticancer Drug Screen. Data for the bub3 strain (AID 167); details: S. cerevisiae bub3 mutant strain, stronger effect = higher value
Summary of the method: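 In this screen, a yeast mutant lacking normal mitotic checkpoint function is challenged with compound. Relative growth versus vehicle gives the inhibition value.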

[12] = NCI Yeast Anticancer Drug Screen. Data for the wt2 strain (AID 169);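 also: 0% = growth of vehicle-treated yeast cultures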; details: S. cerevisiae wt2 strain growth inhibition, stronger effect = higher value
Summary of the method: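 Values express reduction in yeast growth under compound treatment, referenced to vehicle-treated cells.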

[13] = NCI Yeast Anticancer Drug Screen. Data for the mlh1 strain (AID 171);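 also: 0% = growth of vehicle-treated control cultures of the same strain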; details: S. cerevisiae mlh1 strain growth inhibition, stronger effect = higher value
Summary of the method: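 Steps: expose the defined-mutant yeast strain to compound; expose a parallel culture to vehicle; measure growth; express compound effect as inhibition relative to the vehicle culture.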

[14] = NCI Yeast Anticancer Drug Screen. Data for the sgs1 strain (AID 173);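 also: 0% = growth of vehicle-only control cultures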; details: S. cerevisiae sgs1 mutant, stronger effect = higher value
Summary of the method: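 Treat defined-mutant yeast with compound; measure growth; calculate inhibition relative to vehicle-treated cells.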

[15] = NCI Yeast Anticancer Drug Screen. Data for the mlh1 rad18 strain (AID 175); details: S. cerevisiae mlh1 rad18 strain growth inhibition, stronger effect = higher value
Summary of the method: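 Test agents were incubated with a yeast strain of defined genotype (DNA damage repair defect). Inhibition of growth was derived by comparison with vehicle-exposed cultures.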

[16] = NCI Yeast Anticancer Drug Screen. Data for the rad18 strain (AID 177); details: S. cerevisiae rad18 mutant growth inhibition, stronger effect = higher value
Summary of the method: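 A genetically defined yeast mutant impaired in DNA damage repair was treated with test compounds, then its growth was measured against cultures receiving vehicle alone.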

[17] = at 5.0 µM (retest, dose inferred, filed as 0.5)
[18] = at 50.0 µM (retest, dose inferred, filed as 5.0)

Measured: growth inhibition

O=C(O)CNC(c1ccccc1)(c1ccccc1)c1ccccc1
active: [1]; at 33.0 µM 92% | [1]; at 100.0 µM 98% | [2]; at 33.0 µM 83% | [2]; at 100.0 µM 97% | [4]; at 33.0 µM 87% | [4]; at 100.0 µM 96% | [5]; at 33.0 µM 87% | [5]; [18] 97% | [5]; at 50.0 µM 86.3% | [5]; at 100.0 µM 96% | [6]; at 33.0 µM 91% | [6]; [18] 91% | [6]; at 50.0 µM 90% | [6]; at 100.0 µM 99% | [7]; at 33.0 µM 90% | [7]; at 100.0 µM 98% | [8]; [18] 98% | [8]; at 50.0 µM 90.8% | [9]; at 33.0 µM 85% | [9]; at 100.0 µM 98% | [10]; [18] 99% | [10]; at 50.0 µM 86.3% | [11]; at 33.0 µM 94% | [11]; [18] 97% | [11]; at 50.0 µM 90.7% | [11]; at 100.0 µM 98% | [12]; at 33.0 µM 82% | [12]; at 100.0 µM 98% | [13]; at 33.0 µM 82% | [13]; at 100.0 µM 97% | [14]; at 33.0 µM 89% | [14]; at 100.0 µM 97% | [15]; [18] 91% | [15]; at 50.0 µM 89.9% | [16]; at 33.0 µM 89% | [16]; at 100.0 µM 97%
inactive: [1]; at 1.2 µM -9% | [1]; at 3.7 µM -2% | [1]; at 11.0 µM -2% | [2]; at 1.2 µM -15% | [2]; at 3.7 µM -9% | [2]; at 11.0 µM -25% | [3]; at 1.2 µM 11% | [3]; at 3.7 µM 4% | [3]; at 11.0 µM -6% | [3]; at 33.0 µM -3% | [3]; at 100.0 µM -5% | [4]; at 1.2 µM 19% | [4]; at 3.7 µM 13% | [4]; at 11.0 µM 16% | [5]; at 1.2 µM -10% | [5]; at 3.7 µM -2% | [5]; [17] 43% | [5]; at 11.0 µM -2% | [6]; at 1.2 µM -1% | [6]; at 3.7 µM 12% | [6]; [17] 35% | [6]; at 11.0 µM 6% | [7]; at 1.2 µM -2% | [7]; at 3.7 µM -6% | [7]; at 11.0 µM -6% | [8]; [17] 2% | [9]; at 1.2 µM -14% | [9]; at 3.7 µM -12% | [9]; at 11.0 µM -6% | [10]; [17] 18% | [11]; at 1.2 µM -5% | [11]; at 3.7 µM 13% | [11]; [17] -8% | [11]; at 11.0 µM 24% | [12]; at 1.2 µM -27% | [12]; at 3.7 µM -20% | [12]; at 11.0 µM -9% | [13]; at 1.2 µM -32% | [13]; at 3.7 µM -29% | [13]; at 11.0 µM -20% | [14]; at 1.2 µM 3% | [14]; at 3.7 µM 3% | [14]; at 11.0 µM 5% | [15]; [17] 37% | [16]; at 1.2 µM -5% | [16]; at 3.7 µM -6% | [16]; at 11.0 µM -4%

CC1=CC(=O)C=CC1=Nc1cc(Cl)c(O)c(Cl)c1
active: [1]; at 100.0 µM 92% | [2]; at 100.0 µM 93% | [3]; at 100.0 µM 70% | [4]; at 100.0 µM 94% | [5]; at 50.0 µM 81.4% | [5]; at 100.0 µM 91% | [6]; at 50.0 µM 79.3% | [6]; at 100.0 µM 93% | [7]; at 100.0 µM 89% | [8]; [18] 93% | [8]; at 50.0 µM 83.7% | [9]; at 100.0 µM 90% | [10]; [18] 94% | [10]; at 50.0 µM 77.2% | [11]; [18] 91% | [11]; at 50.0 µM 83% | [11]; at 100.0 µM 92% | [12]; at 100.0 µM 94% | [13]; at 100.0 µM 91% | [14]; at 100.0 µM 89% | [15]; at 50.0 µM 82% | [16]; at 100.0 µM 91%
inactive: [1]; at 1.2 µM -39% | [1]; at 3.7 µM -29% | [1]; at 11.0 µM 7% | [1]; at 33.0 µM 66% | [2]; at 1.2 µM -30% | [2]; at 3.7 µM -24% | [2]; at 11.0 µM -12% | [2]; at 33.0 µM 52% | [3]; at 1.2 µM -31% | [3]; at 3.7 µM -15% | [3]; at 11.0 µM -16% | [3]; at 33.0 µM 27% | [4]; at 1.2 µM -4% | [4]; at 3.7 µM 4% | [4]; at 11.0 µM 9% | [4]; at 33.0 µM 40% | [5]; at 1.2 µM -2% | [5]; at 3.7 µM 8% | [5]; [17] 55% | [5]; at 11.0 µM 8% | [5]; at 33.0 µM 62% | [5]; [18] 53% | [6]; at 1.2 µM -21% | [6]; at 3.7 µM -16% | [6]; [17] 63% | [6]; at 11.0 µM -4% | [6]; at 33.0 µM 55% | [6]; [18] 48% | [7]; at 1.2 µM -43% | [7]; at 3.7 µM -31% | [7]; at 11.0 µM -30% | [7]; at 33.0 µM 38% | [8]; [17] -4% | [9]; at 1.2 µM -2% | [9]; at 3.7 µM -9% | [9]; at 11.0 µM 22% | [9]; at 33.0 µM 45% | [10]; [17] 48% | [11]; at 1.2 µM 7% | [11]; at 3.7 µM 11% | [11]; [17] 45% | [11]; at 11.0 µM 8% | [11]; at 33.0 µM 49% | [12]; at 1.2 µM -31% | [12]; at 3.7 µM -20% | [12]; at 11.0 µM -14% | [12]; at 33.0 µM 30% | [13]; at 1.2 µM -51% | [13]; at 3.7 µM -24% | [13]; at 11.0 µM -21% | [13]; at 33.0 µM 10% | [14]; at 1.2 µM -50% | [14]; at 3.7 µM -42% | [14]; at 11.0 µM -17% | [14]; at 33.0 µM 43% | [15]; [17] 40% | [15]; [18] 48% | [16]; at 1.2 µM -11% | [16]; at 3.7 µM -10% | [16]; at 11.0 µM -9% | [16]; at 33.0 µM 60%
